Compound activity deposited in PubChem by several laboratories.
Gli-Sufu block: blocks Gli-Sufu signaling in a luciferase reporter; Sufu-KO-LIGHT fibroblasts, Gli luciferase reporter luminescence; inhibition, % at 5 µM; hit rate 0.74% among 340,000;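 active means inhibition above about 55%, limit read from the data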;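 further: 0% = DMSO-treated cells and 100% = wells with medium but no cells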
697 NFkB inh: inhibitors of the PMA/ionomycin-induced NF-kB reporter in 697 B cells; 697 B-cell NF-kB luciferase reporter, 16 h; inhibition, % at 4 µM; hit rate 0.33% among 330,000; AID 435022; in the data active means inhibition above about 35%
Mdm2 MdmX PPI: human Mdm2/MdmX binding inhibition; AID 485346; hit rate 3% among 330,000; inhibition, % at 8 µM; SaOS-2 split-luciferase Mdm2/MdmX complementation, luminescence;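 active means inhibition of at least 50% at 8 µM in the primary screen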
Target sequence (O15151 whole entry, looked up): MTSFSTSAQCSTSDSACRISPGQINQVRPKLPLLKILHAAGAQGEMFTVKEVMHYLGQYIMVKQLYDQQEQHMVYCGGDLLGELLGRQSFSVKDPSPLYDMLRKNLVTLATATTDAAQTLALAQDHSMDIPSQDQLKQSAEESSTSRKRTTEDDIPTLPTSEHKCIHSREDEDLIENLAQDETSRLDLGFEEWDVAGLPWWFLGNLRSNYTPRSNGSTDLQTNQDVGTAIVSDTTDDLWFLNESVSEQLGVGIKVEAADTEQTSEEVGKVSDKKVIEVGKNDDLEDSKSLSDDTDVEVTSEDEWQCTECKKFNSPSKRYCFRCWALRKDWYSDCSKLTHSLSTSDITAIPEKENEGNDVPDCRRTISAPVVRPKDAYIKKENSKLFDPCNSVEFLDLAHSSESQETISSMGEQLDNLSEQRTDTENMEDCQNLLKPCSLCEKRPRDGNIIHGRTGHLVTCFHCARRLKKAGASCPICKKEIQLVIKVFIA
Target sequence (Q00987 whole entry, looked up): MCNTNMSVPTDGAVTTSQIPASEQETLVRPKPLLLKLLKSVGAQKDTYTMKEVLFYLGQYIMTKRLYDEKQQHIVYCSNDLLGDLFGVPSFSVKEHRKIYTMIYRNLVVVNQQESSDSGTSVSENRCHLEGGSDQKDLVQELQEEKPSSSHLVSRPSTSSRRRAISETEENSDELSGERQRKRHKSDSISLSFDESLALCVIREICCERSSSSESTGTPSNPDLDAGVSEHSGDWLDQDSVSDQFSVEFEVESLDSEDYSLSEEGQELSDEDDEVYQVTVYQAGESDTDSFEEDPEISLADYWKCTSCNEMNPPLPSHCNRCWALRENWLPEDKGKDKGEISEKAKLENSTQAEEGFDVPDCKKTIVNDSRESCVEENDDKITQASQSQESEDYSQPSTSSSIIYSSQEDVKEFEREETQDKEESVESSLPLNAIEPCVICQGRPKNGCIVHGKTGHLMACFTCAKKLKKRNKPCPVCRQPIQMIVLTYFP
CSC inhib: blocks cancer stem cells | cancer stem cell-like cells viability, luminescence | inhibition, % at 7.5 µM | hit rate 1.1% among 300,000 | AID 2717; in the data active means inhibition above about 75%; tested in HMLE shEcad cells
Jurkat NFkB inh: inhibitors of the PMA/ionomycin-induced NF-kB reporter in Jurkat cells | PMA/ionomycin-induced NF-kB luciferase reporter, luminescence | inhibition, % at 4 µM | hit rate 0.53% among 330,000 | AID 435003; in the data active means inhibition above about 50%
aSyn UTR inh: MLPCN primary screen, SNCA 5' untranslated region; hit rate 0.82% among 300,000; inhibition, % (tested at 7.5 µM); alpha-synuclein 5'UTR reporter, inhibitor activity; in the data active means inhibition above about 60%;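 further: H4 neuroglioblastoma cells stably carrying SNCA 5'UTR luciferase fusion; 0% = DMSO wells and 100% = positive control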
Mdm2 MdmX conf: human Mdm2/MdmX binding inhibition, confirmed. shares compounds with Mdm2 MdmX PPI. luminescent assay. inhibition, % at 8 µM. hit rate 55% among 10,000. AID 489028; in the data active means inhibition above about 40%
FLuc counter: counter-screen for Mdm2/MdmX inhibitors: full-length luciferase; hit rate 77% among 6,200; inhibition, % at 8 µM; SaOS-2 full-length luciferase counterscreen, luminescence; AID 504607; shares compounds with Mdm2 MdmX PPI;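 active means mean inhibition at 8 µM reaching about 37%, which flags the compound as non-specific, limit read from the data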;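 further: p53-null SaOS-2 cells with luciferase driven by a doxycycline-inducible promoter; compound on cells about two nights before reading with doxycycline added after day one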
The depositor's hits bear a star; ? = inconclusive; . = no result shown. Hits are enriched below; roughly 4.5% of the tested compounds scored in any of these assays.

SMILES | Gli-Sufu block | 697 NFkB inh | Mdm2 MdmX PPI | CSC inhib | Jurkat NFkB inh | aSyn UTR inh | Mdm2 MdmX conf | FLuc counter
N/C(Cc1ccc([N+](=O)[O-])cc1)=N\OC(=O)c1ccc([N+](=O)[O-])cc1 | -20.1 | 16.6 | 15.7 | 3.2 | 9.2 | -4.0 | . | .
Cc1ccc(/C=C2/NC(=O)N(Cc3ccccc3)C2=O)s1 | -13.4 | 5.4 | -45.0 | -9.3 | -3.5 | -14.9 | . | .
CC(C)CC1NC(=O)c2ccc(Cl)cc2-n2c1nc1ccc(Cl)cc1c2=O (centres undefined) | . | 2.6 | 3.7 | . | 1.7 | . | . | .
COc1ccc(NC(=O)N2CCCC(c3nc(-c4ccc(OC)cc4)no3)C2)cc1 (centres undefined) | 8.6 | -19.5 | 3.1 | -0.6 | -15.7 | -93.9 | . | .
CCC1(c2ccccc2)NC(=O)N(CC(=O)NNC(=O)COc2ccc(Cl)cc2C)C1=O (centres undefined) | -3.2 | 16.2 | -23.2 | . | 10.6 | . | . | .
COC1(OC)C=CC(=O)C=C1NC(=O)c1ccccc1OC(C)=O | -9.5 | -106.1 | 82.1* | 64.6 | 10.8 | -25.7 | 66.5* | 35.6
Cc1ccc(-c2[nH]ncc2/C=N/n2c(COc3ccccc3)nc3ccccc3c2=O)cc1 | 1.7 | 9.5 | 82.4* | 21.3 | 19.4 | 25.7 | 45.6* | 55.9*
O=C(Nc1ccccn1)C(F)(F)C(F)(F)C(F)(F)C(F)(F)C(=O)Nc1ccccn1 | 7.6 | -17.1 | 11.9 | 2.6 | -4.1 | -1.5 | . | .
CCn1c(=O)cc(OCC(=O)Nc2ccccc2N2CCN(C)CC2)c2ccccc21 | 14.3 | -1.1 | 50.3* | . | -9.7 | -22.4 | 16.2 | .
CC1CC(C)CN(CCCNC(=O)C2CCN(c3ncnc4c3sc3cccc(F)c34)CC2)C1 (centres undefined) | . | 7.8 | 55.8* | -13.8 | -0.7 | -18.5 | 34.1 | 64.1*
NC(=O)[C@@H]1CC2(CC(c3cccc(NC(=O)CC(c4ccccc4)c4ccccc4)c3)=NO2)CN1C(=O)c1ccc(Cl)cc1 (some centres undefined) | -2.0 | -1.6 | 52.1* | 37.0 | 14.2 | 21.7 | 33.4 | .
COCCn1c(=N)c(C(=O)NCCc2ccc(OC)cc2)cc2c(=O)n3cccc(C)c3nc21 | 13.2 | -13.4 | 38.6 | -0.7 | -8.1 | -15.6 | . | .
COc1ccc(/C=C(/NC(=O)c2cccc([N+](=O)[O-])c2)C(=O)O)cc1OC | 3.6 | 25.7 | 5.3 | -6.0 | 7.0 | 9.4 | . | .
COc1ccc(C(=O)c2c(-c3ccc(OC)cc3)oc3ccc(-c4cc(OC)c(OC)c(OC)c4)cc23)cc1 | 8.5 | 0.0 | 23.4 | 5.5 | -3.8 | 30.1 | . | .
Cc1ccc2c(c1)-n1c(nc3cc(Cl)ccc3c1=O)C(Cc1ccccc1)NC2=O (centres undefined) | . | 4.4 | 3.6 | . | 12.0 | . | . | .
Cc1ccc(-c2cc(C(F)F)nc3sc4c(=O)[nH]cnc4c23)cc1 | 6.2 | 10.7 | 70.9* | -6.2 | 7.3 | . | -1.8 | .
O=c1[nH]c2cc3c(cc2cc1C(c1nnnn1Cc1ccccc1)N1CCCc2ccccc21)OCO3 (centres undefined) | 0.7 | -6.4 | 100.3* | -4.6 | -14.8 | -42.6 | 10.3 | .
CCN1C(=O)c2cccc3c(NC(=O)c4ccc(S(=O)(=O)N5CCOCC5)cc4)ccc1c23 | 12.7 | 30.6 | 51.2* | -1.1 | -6.1 | -10.5 | 49.0* | 93.5*
O=S(=O)(c1cccc(-c2n[nH]c(=S)n2-c2ccc(OC(F)(F)F)cc2)c1)N1CCOCC1 | -1.6 | -6.7 | -7.1 | 16.6 | -2.2 | . | . | .
Cc1cccn2c(=O)c3cc(C(=O)N4COCC4(C)C)n(Cc4ccccc4)c3nc12 | 9.9 | -29.9 | 21.6 | -8.1 | -5.1 | 10.7 | . | .
O=C(/C=C/c1ccccc1)NC(=S)Nc1ccc2c3c(cccc13)CC2 | 2.5 | 1.2 | 59.4* | 7.6 | -11.2 | -38.1 | 12.4 | .
COc1ccc(CNC(=O)CN2C(=O)c3ccc([N+](=O)[O-])cc3C2=O)cc1 | 17.4 | 15.5 | 17.2 | -6.7 | -7.7 | 1.4 | . | .
CC1=NN(c2ccc(C)c(C)c2)C(=O)/C1=C\C=C\c1ccc([N+](=O)[O-])o1 | 1.3 | -42.1 | 76.7* | -13.8 | 2.3 | 78.2* | 57.1* | 41.1*
C=CS(=O)(=O)N(Cc1ccc(Cl)c(Cl)c1)C[C@@H](O)CO | 9.3 | 32.8 | 81.0* | . | . | . | 83.6* | 55.0*
COc1ccc(-c2cc(=O)oc3c(C)c(O)ccc23)cc1 | 0.0 | -17.0 | 64.6* | 18.8 | -18.7 | 21.9 | 80.7* | 53.1*
SMILES | Gli-Sufu block | 697 NFkB inh | Mdm2 MdmX PPI | CSC inhib | Jurkat NFkB inh | aSyn UTR inh | Mdm2 MdmX conf | FLuc counter
Cn1c(=O)c2c(nc(NCc3ccco3)n2C/C=C/c2ccccc2)n(C)c1=O | -4.2 | -16.8 | 50.9* | 16.5 | 35.6 | 90.4* | 21.9 | .
CNC(=O)Nc1ccc(C2SCCS2)cc1 | -1.5 | 10.3 | 15.9 | 6.3 | -7.5 | -54.4 | . | .
COc1ccc(OC)c(S(=O)(=O)N2CCCC(C(=O)NCc3cccnc3)C2)c1 (centres undefined) | 6.3 | 8.9 | -5.1 | -6.4 | 5.3 | 0.3 | . | .
COc1ccc(N2CC(O)=C(c3nc(-c4ccc(Br)cc4)cs3)C2=N)cc1 | 3.6 | -19.2 | 71.4* | -10.4 | 7.8 | -40.2 | 54.0* | 75.2*
CC(C)c1nnc(NC(=O)c2nc(S(=O)(=O)Cc3ccccc3F)ncc2Cl)s1 | 3.4 | -213.8 | 96.8* | 102.4* | 7.1 | -72.1 | 45.9* | 5.2
COc1ccccc1NC(=O)c1ccc(CN(c2cc(Cl)ccc2C)S(=O)(=O)c2ccccc2)cc1 | -3.3 | 18.7 | 60.9* | -0.9 | 11.0 | -1.8 | 32.6 | .
CN(c1ccccc1)S(=O)(=O)c1ccc(Cl)c(C(=O)Nc2ccccc2N2CCOCC2)c1 | 8.5 | -16.1 | 21.0 | . | 15.0 | . | . | .
CCc1ccc(-c2nc(CS(=O)CC(=O)NCc3ccc4c(c3)OCO4)c(C)o2)cc1 (centres undefined) | 3.0 | 21.9 | -14.0 | 32.4 | -4.8 | -4.8 | . | .
COc1cc(Nc2ncnc(N)n2)cc(OC)c1 | -7.8 | 2.8 | 4.0 | -7.7 | 8.2 | 11.1 | . | .
CN(C)CCCN(C(=O)c1cc2cc([N+](=O)[O-])ccc2s1)c1nc2cc3c(cc2s1)OCCO3 | 12.1 | 25.2 | 96.8* | 63.4 | -67.2 | -5.2 | 65.1* | 77.2*
CCOc1ccccc1NC(=O)N1CCC(NC(=O)c2cccc(C)c2)CC1 | 10.3 | 1.5 | 5.6 | -9.6 | 5.8 | -11.5 | . | .
O=C(NCc1ccco1)c1ccc(N2CCCCC2)c([N+](=O)[O-])c1 | -4.7 | -28.1 | 14.3 | -7.8 | 27.7 | -9.4 | . | .
O=C(N/N=C/c1sc(N2CCOCC2)nc1-c1ccccc1)c1cccc(S(=O)(=O)N2CCCC2)c1 | -4.0 | 14.5 | 79.2* | 26.4 | 40.5 | 98.9* | 71.8* | 40.9*
CC(=O)c1ccccc1OC(=O)COc1ccc(Cl)cc1C | -4.3 | 16.2 | 16.9 | 1.3 | 9.7 | -17.3 | . | .
O=C(COC(=O)CCNS(=O)(=O)c1ccccc1)Nc1ccc(OC(F)F)cc1 | . | 1.1 | 15.8 | . | -9.0 | . | . | .
COc1ccccc1OCCN1CSC(=S)N(C)C1 | 42.0 | 2.4 | 51.7* | ? | 5.3 | 1.8 | 37.4 | 82.0*
